Records with an inconclusive call do not appear. Activity calls are given as the source filed them. Calls come from the whole dose curve; as a rule, active = well fitted inhibition curve with a large enough effect; inconclusive = small, poorly fitted or top-dose-only effect; inactive = flat fitted curve, though single readings scatter.

A short description of this assay: Identification of antibody-drug conjugate (ADC) payloads which are substrates of ATP-binding cassette drug efflux transporters: ABCB1-HEK293-MDR-19 cell line. To be noted: HEK293 ABCB1 (MDR-19) viability, CellTiter-Glo, 48 h. From the text:
Antibody-drug conjugates (ADCs) feature an antibody recognizing a specific protein joined to a potent toxic payload. Numerous antibody-drug conjugates have received FDA approval; however, clinical resistance arises. Resistance mechanisms include decreased expression or mutation of the antibody target, impaired payload release, or increased expression of ATP-binding cassette (ABC) efflux transporters associated with multidrug resistance. We therefore sought to characterize the interaction of ABC multidrug transporters with ADC payloads. We performed a high-throughput screen with 27 common ADC payloads using cells lines expressing ABC transporters P-glycoprotein (P-gp, encoded by ABCB1) or ABCG2 (encoded by ABCG2). Confirmatory assays were also performed using cells transfected to express P-gp, ABCG2, or MRP1 (encoded by ABCC1). Several commonly used ADC payloads were substrates of P-gp, including calicheamicin gamma1, monomethyl auristatin E, DM1, and DM4. All the pyrrolobenzodiazepines tested - SJG136, SGD-1882, SG2057, and SG3199 - were substrates of P-gp, ABCG2, and MRP1. […] These findings highlight the risk of transporter-mediated resistance with certain ADC payloads and underscore the importance of selecting payloads that evade ABC transporter recognition in future ADC development.
HEK-293 cells were transfected with empty vector (pcDNA) or vector containing the human ABCB1 (MDR-19), ABCG2 (R-5), or ABCC1 gene (MRP1) and were maintained in EMEM with 2 mg/mL G418 added to maintain transporter expression. The HeLa derivative KB-3-1 and the P-gp overexpressing KB-8-5-11 subline were maintained in DMEM; KB-8-5-11 additionally received 100 ng/mL colchicine. H460 parental cells were obtained from the Division of Cancer Treatment and Diagnosis Tumor Repository, National Cancer Institute at Frederick, MD and were cultured in RPMI. The ABCG2 expressing subline H460 MX20 was generated by selecting H460 cells in 20 nM mitoxantrone. Media in all cases was supplemented with 10% FBS and 1% penicillin-streptomycin. We explored 27 common ADC payloads, in two orthogonal, paired cell line sets-a drug selected and transfected set for each transporter--to identify substrates of the ABC transporters P-gp and ABCG2. Compounds were sourced from Levena Biopharma (San Diego, CA), Selleck Chem (Houston, TX), ChemieTek (Indianapolis, IN), or Microsource Discovery Systems (Gaylordsville, CT). Screening was performed as previously described. Briefly, cells were plated at a density of 500 cells/well in 1536 well plates with compounds added using a 1536-head pin tool (Kalypsys, San Diego CA). Cells were incubated with cytotoxic drugs and processed with CellTiter Glo reagent (Promega, Madison, WI) to determine viability after 48 hours. P-gp substrates were identified by comparing compound activity between paired sets of low-expressing (sensitive) and over-expressing (resistant) cell lines.
As to `CC[C@@]1(O)C(=O)OCc2c1cc1n(c2=O)Cc2cc3ccccc3nc2-1`, the Potency was 13.3 nM (active).
For `CC[C@H](C)[C@@H]([C@@H](CC(=O)N1CCC[C@H]1[C@H](OC)[C@@H](C)C(=O)N[C@H](C)[C@@H](O)c1ccccc1)OC)N(C)C(=O)[C@@H](NC(=O)[C@H](C(C)C)N(C)C)C(C)C` the value was 66.6 nM (active); for `COc1cc2cc(c1Cl)N(C)C(=O)C[C@H](OC(=O)[C@H](C)N(C)C(=O)CCS)[C@]1(C)OC1[C@H](C)C1C[C@@](O)(NC(=O)O1)[C@H](OC)/C=C/C=C(\C)C2` (stereo partly specified), 298 nM (active).
As to `COc1cc2cc(c1Cl)N(C)C(=O)C[C@H](OC(=O)C(C)C)[C@]1(C)O[C@H]1[C@H](C)[C@@H]1C[C@@](O)(NC(=O)O1)[C@H](OC)C=CC=C(C)C2`, the Potency is 14.9 nM (active).
For `COc1cccc2c1C(=O)c1c(O)c3c(c(O)c1C2=O)C[C@@](O)(C(=O)CO)CC3OC1CC(N2CCOC(OC)C2)C(O)C(C)O1` (stereo partly specified), the Potency was 1.7 nM (active).
Next, `COc1cc2cc(C(=O)N3C[C@@H](CCl)c4c3cc(O)c3ccccc43)[nH]c2c(OC)c1OC`: 1.2 nM (active).

For the origin of these results see PubChem BioAssay AID2061318 (National Center for Advancing Translational Sciences (NCATS), 2025).
